# Test results taken from PubChem BioAssay.
# Values joined by “and” are separate entries in the source; they are usually repeats but may differ in a detail not shown here. Identical values can stand only once. The source holds several records for some structures; these can differ, active in one and inactive in another. Active and inactive are the calls of the source.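 Rule for the calls, unless noted: active = z-score of at least 1.8 in each of two replicates, scored against plate mean and spread of sample wells; inactive = the rest.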
# Assay: galactose survival enhancers in mitochondrial complex I cybrids – cell-based, galactose medium, ATP luminescence, primary screen (AID 1645843);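 note: positive z means more ATP and so rescue of galactose-driven cybrid death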
# Details: complex I mutant cybrid cells, 72 h, stronger effect = higher value
row,SMILES,z-score
1,O=c1[nH]cc(F)c(=O)[nH]1,6.85 (active) and -1.25 (inactive) and 2.99 (active)
2,CCc1nc(N)nc(N)c1-c1ccc(Cl)cc1,0.72 (inactive)
3,CCc1cccc2c3c([nH]c12)C(CC)(CC(=O)O)OCC3 (stereo unspecified),0.63 (inactive) and -0.035 (inactive)
4,Nc1ncn([C@@H]2O[C@H](CO)[C@@H](O)[C@H]2O)c(=O)n1,-1.16 (inactive) and -0.05 (inactive)
5,Cc1ccccc1C(OCCN(C)C)c1ccccc1 (stereo unspecified),-0.455 (inactive) and 0.28 (inactive) and 1.22 (inactive)
6,Cc1ccc(C)c(OCCCC(C)(C)C(=O)O)c1,0.125 (inactive) and 0.18 (inactive)
7,NC(=O)c1cnccn1,0.985 (inactive) and -0.015 (inactive)
8,CCCCCCNC(=O)n1cc(F)c(=O)[nH]c1=O,1.85 (inactive)
9,COC1=CC(=O)C[C@@H](C)[C@]12Oc1c(Cl)c(OC)cc(OC)c1C2=O,1.05 (inactive)
10,Cc1ncc([N+](=O)[O-])n1CC(C)O (stereo unspecified),0.59 (inactive) and 0.27 (inactive)
11,CO[C@@]1(NC(=O)Cc2cccs2)C(=O)N2C(C(=O)O)=C(COC(N)=O)CS[C@@H]21,-0.58 (inactive)
12,OCCN1CCN(CCCN2c3ccccc3Sc3ccc(C(F)(F)F)cc32)CC1,-1.04 (inactive) and -1.87 (inactive) and -0.735 (inactive)
13,CN(C)CCOC(c1ccc(Cl)cc1)c1ccccn1 (stereo unspecified),1.09 (inactive)
14,Cc1onc(-c2c(Cl)cccc2Cl)c1C(=O)N[C@@H]1C(=O)N2[C@@H]1SC(C)(C)[C@@H]2C(=O)O,0.54 (inactive)
15,COc1cc2nc(N(C)CCCNC(=O)C3CCCO3)nc(N)c2cc1OC (stereo unspecified),-0.01 (inactive) and 0.43 (inactive)
16,NS(=O)(=O)c1cc(C2(O)NC(=O)c3ccccc32)ccc1Cl (stereo unspecified),0.15 (inactive)
17,Cc1ccc(-c2cc(C(F)(F)F)nn2-c2ccc(S(N)(=O)=O)cc2)cc1,2.48 (active) and 1.33 (inactive) and 1.65 (inactive)
18,CN[C@H]1CC[C@@H](c2ccc(Cl)c(Cl)c2)c2ccccc21,-1.29 (inactive) and -1.52 (inactive) and -0.69 (inactive)
19,O=S(=O)(O)CCS,0.905 (inactive)

row,SMILES,z-score
1,C/C=C/C(=O)N(CC)c1ccccc1C,-0.06 (inactive)
2,COc1ccc(OC)c(C(O)CNC(=O)CN)c1 (stereo unspecified),0.54 (inactive)
3,Cn1cnc([N+](=O)[O-])c1Sc1ncnc2nc[nH]c12,-0.21 (inactive) and -1.11 (inactive)
4,c1ccc2[nH]c(-c3cscn3)nc2c1,0.46 (inactive)
5,CCCNCC(O)COc1ccccc1C(=O)CCc1ccccc1 (stereo unspecified),-1.23 (inactive) and -1.36 (inactive) and -0.68 (inactive)
6,NC(=O)N1c2ccccc2CC(=O)c2ccccc21,-1.62 (inactive) and -0.18 (inactive)
7,Cc1cn([C@H]2C[C@H](N=[N+]=[N-])[C@@H](CO)O2)c(=O)[nH]c1=O,0.4 (inactive) and 0.685 (inactive)
8,CN(CCOc1ccc(CC2SC(=O)NC2=O)cc1)c1ccccn1 (stereo unspecified),0.19 (inactive) and 0.27 (inactive)
9,COc1ccccc1OCC(O)COC(N)=O (stereo unspecified),0.945 (inactive)
10,OC(CCN1CCCC1)(c1ccccc1)C1CCCCC1 (stereo unspecified),-0.65 (inactive)
11,O=C1C(CCS(=O)c2ccccc2)C(=O)N(c2ccccc2)N1c1ccccc1 (stereo unspecified),-0.05 (inactive)
12,COC(=O)Nc1nc2ccc(C(=O)c3ccccc3)cc2[nH]1,0.145 (inactive) and 0.665 (inactive) and -1.08 (inactive)
13,CCn1cc(C(=O)O)c(=O)c2cc(F)c(N3CCN(C)CC3)cc21,0.7 (inactive) and 0.275 (inactive)
14,CN1CCCC(n2nc(Cc3ccc(Cl)cc3)c3ccccc3c2=O)CC1 (stereo unspecified),-0.51 (inactive)
15,NCc1ccc(S(N)(=O)=O)cc1,1.92 (inactive)
16,Clc1ccc2c(c1)C(N1CCNCC1)=Nc1ccccc1O2,-1.01 (inactive) and 0.165 (inactive) and -1.17 (inactive)
17,CC(C)(C)NCC(O)COc1cccc2c1C[C@H](O)[C@H](O)C2 (stereo partly specified),0.01 (inactive)
18,NS(=O)(=O)c1cc2c(cc1Cl)NC=NS2(=O)=O,0.185 (inactive) and 0.555 (inactive)

# Assay: growth inhibition, single agent or in combination, cell-based, chromothripsis tumors, cisplatin or BGB combos (AID 1671449; in the data active = inhibition above about 80%;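 note: cells exposed for 96 hours; 0% = vehicle DMSO and 100% = killing by high DMSO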)
# Details: LFS_MB_P medulloblastoma cells, at 0.5 µM, stronger effect = higher value
row,SMILES,inhibition
1,O=c1[nH]cc(F)c(=O)[nH]1,4.15% (inactive)
2,CCCCCCNC(=O)n1cc(F)c(=O)[nH]c1=O,-27.2% (inactive) and -12.2% (inactive)
3,Cn1cnc([N+](=O)[O-])c1Sc1ncnc2nc[nH]c12,-24.5% (inactive) and -18.6% (inactive)
4,CCn1cc(C(=O)O)c(=O)c2cc(F)c(N3CCN(C)CC3)cc21,-3.22% (inactive) and -29% (inactive)
